From PubChem BioAssay (NCATS)
Records with an inconclusive call do not appear. Active and inactive are the calls of the source. Unless noted, the call rests on the fitted dose curve; in most records, active means well fitted curve in the direction sought with a large enough effect; inconclusive means small, poorly fitted or top-dose-only effect, or another doubt; inactive means no such curve, though single readings can be large; an effect the other way counts as inactive or inconclusive.

What was measured:
[1] = target: Glucocorticoid receptor (Homo sapiens) (UniProt P04150); assay: qHTS assay for small molecule antagonists of glucocorticoid receptor signaling (AID 588533; active means well fitted inhibition curve with a large enough effect in the signal ratio, with a control signal flat, not every such curve was filed as active; the % refers to the signal ratio;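 further: cells stimulated with 2 nM dexamethasone as agonist; on the % scale 0 is the no-effect control and ±100 the full control effect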)
Sequence of Glucocorticoid receptor (Homo sapiens) (P04150 whole entry, looked up): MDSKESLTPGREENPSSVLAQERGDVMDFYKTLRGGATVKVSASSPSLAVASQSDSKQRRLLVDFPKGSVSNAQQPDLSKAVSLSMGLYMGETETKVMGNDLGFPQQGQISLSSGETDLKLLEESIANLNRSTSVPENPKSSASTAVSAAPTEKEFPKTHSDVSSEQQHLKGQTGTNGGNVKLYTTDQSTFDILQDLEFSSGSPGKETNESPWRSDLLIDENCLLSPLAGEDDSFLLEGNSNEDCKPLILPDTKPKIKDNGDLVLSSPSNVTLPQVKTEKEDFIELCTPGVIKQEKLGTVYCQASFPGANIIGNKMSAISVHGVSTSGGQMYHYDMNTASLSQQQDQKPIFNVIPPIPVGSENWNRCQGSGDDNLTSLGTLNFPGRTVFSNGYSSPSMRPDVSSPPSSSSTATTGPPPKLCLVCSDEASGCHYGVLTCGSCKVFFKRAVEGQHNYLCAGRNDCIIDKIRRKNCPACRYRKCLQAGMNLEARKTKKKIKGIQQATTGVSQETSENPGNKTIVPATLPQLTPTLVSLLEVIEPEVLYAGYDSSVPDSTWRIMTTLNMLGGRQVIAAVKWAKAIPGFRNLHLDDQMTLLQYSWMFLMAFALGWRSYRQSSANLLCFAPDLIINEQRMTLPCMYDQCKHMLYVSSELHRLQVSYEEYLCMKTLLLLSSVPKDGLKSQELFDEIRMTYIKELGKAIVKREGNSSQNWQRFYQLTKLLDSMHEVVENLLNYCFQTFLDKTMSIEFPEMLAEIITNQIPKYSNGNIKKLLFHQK
Outline: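 Antagonist-mode qHTS: compound titrations added to GRE-bla HeLa cells, then dexamethasone 2 nM final; 18 h, 37 C. CCF4 FRET fluorescence normalized to dexamethasone and DMSO; IC50 from Hill fit.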

[2] = qHTS assay for small molecule activators of the p53 signaling pathway (AID 651743; active means well fitted activation curve with a large enough effect in the signal ratio, not every such curve was filed as active; the % refers to the signal ratio; further: % of control where 0% means no effect); conditions: HCT-116 p53RE-bla, beta-lactamase FRET ratio, 16 h; hits give high values
Outline: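 A beta-lactamase reporter under p53 response element control, stably carried by HCT-116 cells, reported pathway activation. Test compounds were applied for 16 hours at 37 C, and fluorescence was measured 2 hours after adding the B/G FRET substrate.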

[3] = S16 Schwann cell viability assay (CellTiter-Glo assay) (AID 624031);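 further: cellular ATP luminescence as a viability measure; plate controls were DMSO-treated cells for no effect and cell-free wells for full effect; nearly all actives have a fitted effect of over 70% in size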
Outline: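 Native S16 rat Schwann cells in DMEM/10% FBS without phenol red were incubated overnight, then exposed to compounds for 24 h at 37 °C/5% CO2. Viability was read as ATP luminescence (CellTiter-Glo), normalized to no-cell wells and DMSO (0%).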

[4] = target: Guanine nucleotide-binding protein G(i) subunit alpha-1 (Homo sapiens) (UniProt P63096); assay: qHTS Assay for Inhibitors of RGS12 GoLoco Motif Activity (Green Fluorophore) (AID 879);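 further: 0% = labeled peptide with Gαi1 and full inhibition = labeled peptide alone without protein; negative values mean loss of peptide binding seen as reduced polarization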
Sequence of Guanine nucleotide-binding protein G(i) subunit alpha-1 (Homo sapiens) (P63096 whole entry, looked up): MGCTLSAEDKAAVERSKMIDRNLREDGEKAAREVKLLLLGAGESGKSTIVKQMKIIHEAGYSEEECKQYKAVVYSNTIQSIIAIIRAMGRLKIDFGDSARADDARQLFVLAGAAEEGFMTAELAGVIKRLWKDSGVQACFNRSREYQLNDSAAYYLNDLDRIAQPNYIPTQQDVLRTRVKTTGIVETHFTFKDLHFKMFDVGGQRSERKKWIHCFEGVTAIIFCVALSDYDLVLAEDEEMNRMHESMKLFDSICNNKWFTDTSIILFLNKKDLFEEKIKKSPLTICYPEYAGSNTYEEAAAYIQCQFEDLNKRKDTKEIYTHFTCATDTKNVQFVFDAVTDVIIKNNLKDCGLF
Outline: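 A drop in FITC polarization marked displacement of the FITC-tagged RGS12 GoLoco peptide (10 nM) from Gαi1 (50 nM). Compounds were incubated 10 min at room temperature in Tris pH 7.5 buffer containing 150 mM NaCl, 0.1 mM GDP and 0.05% NP40; unlabeled peptide titration served as control.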

[5] = qHTS Assay for Identification of Small Molecule Antagonists for NFkB Signaling Pathway (AID 895; active means well fitted inhibition curve with a large enough effect in the signal ratio, with a control signal flat, not every such curve was filed as active; the % refers to the signal ratio; further: on the % scale 0 is the no-effect control and ±100 the full control effect)
Outline: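 Beta-lactamase reporter read-out (460 and 530 nm emission ratio, 405 nm excitation, 2 hrs substrate loading RT) after 5 hr stimulation with 10 pM TNF alpha in compound-treated NFkB-bla ME-180 cells in low-serum medium.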

[6] = qHTS Assay for Identification of Small Molecule Agonists for Thrombopoietin (TPO) Signaling Pathway (AID 917); further: on the % scale 0 is the no-effect control and ±100 the full control effect
Outline: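 Ba/F3 (mouse) + hTPO receptor + GpIIb-promoter luciferase; IL-3 withdrawn overnight; compound + 26 pM TPO (EC50), 24 hrs, 37 C, 5% CO2; Steadylite luminescence, 10 min RT.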

[7] = target: Pyruvate kinase (Leishmania mexicana) (UniProt Q27686); assay: qHTS Validation Assay for Inhibitors of Leishmania Mexicana Pyruvate Kinase (AID 945);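 further: 0% = DMSO only neutral control wells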
Sequence of Pyruvate kinase (Leishmania mexicana) (Q27686 2-499 E452W): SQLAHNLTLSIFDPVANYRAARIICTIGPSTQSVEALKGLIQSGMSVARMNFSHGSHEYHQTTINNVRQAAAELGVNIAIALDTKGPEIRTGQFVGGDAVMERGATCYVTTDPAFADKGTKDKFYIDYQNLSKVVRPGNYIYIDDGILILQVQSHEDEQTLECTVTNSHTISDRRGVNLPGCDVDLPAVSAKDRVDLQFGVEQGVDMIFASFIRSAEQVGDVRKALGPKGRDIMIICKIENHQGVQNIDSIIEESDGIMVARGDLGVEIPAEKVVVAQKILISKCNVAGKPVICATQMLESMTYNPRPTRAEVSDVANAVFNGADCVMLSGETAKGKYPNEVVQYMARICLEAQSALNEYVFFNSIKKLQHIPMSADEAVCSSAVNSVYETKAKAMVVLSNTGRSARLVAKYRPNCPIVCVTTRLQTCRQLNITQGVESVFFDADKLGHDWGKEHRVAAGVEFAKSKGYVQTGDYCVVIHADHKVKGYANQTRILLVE
Outline: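 LmPYK E451W 0.2 nM; 0.5 mM PEP, 0.1 mM ADP, 7 mM MgCl2, 50 mM KCl, imidazole pH 7.2, 0.01% Tween 20, 0.05% BSA; 1 h RT; PKLight luminescence; DMSO-normalized.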

[8] = target: Pyruvate kinase PKM (Homo sapiens) (UniProt P14618); assay: qHTS Assay for Activators of Human Muscle Pyruvate Kinase (AID 954; active means well fitted curve in the direction sought with a large enough effect, not every such curve was filed as active;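 further: 0% = uninhibited enzyme and -100% = no enzyme or full thiadiazolimine inhibition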)
Sequence of Pyruvate kinase PKM (Homo sapiens) (P14618 whole entry, looked up): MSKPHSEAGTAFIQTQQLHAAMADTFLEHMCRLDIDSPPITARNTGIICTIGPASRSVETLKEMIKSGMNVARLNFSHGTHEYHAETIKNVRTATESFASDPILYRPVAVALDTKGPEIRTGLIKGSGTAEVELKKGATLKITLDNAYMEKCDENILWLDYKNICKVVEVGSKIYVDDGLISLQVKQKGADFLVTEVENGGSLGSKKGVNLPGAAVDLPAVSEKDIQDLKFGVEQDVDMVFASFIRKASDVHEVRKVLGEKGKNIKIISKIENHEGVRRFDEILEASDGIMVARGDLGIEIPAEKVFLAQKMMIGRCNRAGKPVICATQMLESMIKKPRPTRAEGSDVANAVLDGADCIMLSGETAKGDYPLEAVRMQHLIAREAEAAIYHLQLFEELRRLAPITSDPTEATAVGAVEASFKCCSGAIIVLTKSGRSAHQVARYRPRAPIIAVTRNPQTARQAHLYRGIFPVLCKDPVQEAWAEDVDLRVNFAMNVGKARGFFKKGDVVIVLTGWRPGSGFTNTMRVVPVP
Outline: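 ATP production by PKM2 detected via luciferase luminescence after 1 h room-temperature reaction (0.1 nM enzyme, PEP at Km 0.5 mM, ADP 0.1 mM, pH 7.2 imidazole buffer). Inhibition scaled to no-enzyme control; activation referenced to 0.3 nM enzyme wells.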

[9] = target: alpha-glucosidase (Oryza sativa, rice) (UniProt Q653V4); assay: Counterscreen for Glucocerebrosidase Inhibitors: qHTS Assay for Rice alpha-Glucosidase at pH 5.0 (AID 997);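 further: 0% = full activity with enzyme and -100% = basal without enzyme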
Outline: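 Endpoint fluorogenic assay at pH 5.0: compounds (0.7 nM to 77 uM) titrated against 4 nM rice enzyme and 400 uM 4-MU-alpha-glucoside for 20 min at room temperature; NaOH/glycine stop, read ex 365/em 440 nm, Hill-fitted AC50.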

[10] = test system: 7G8; assay: qHTS profiling for inhibitors of Plasmodium falciparum proliferation (AID 504749);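 further: 0% = DMSO vehicle and full inhibition = artemisinin control; nearly all actives have a fitted effect of over 60% in size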; conditions: P. falciparum in erythrocytes, SYBR Green DNA, 72 h; series mostly up to 12.8 µM
Outline: (§1)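 In a 72 h erythrocytic culture (37 C, humidified, 5% CO2) at 2.5% hematocrit and 0.3% starting parasitemia, compounds were tested; SYBR Green I in detergent lysis buffer stained parasite DNA overnight.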

[11] = test system: CP297; assay: as above; conditions: P. falciparum in erythrocytes, SYBR Green DNA, 72 h; series mostly up to 12.8 µM
Outline: as §1

[12] = test system: ICS; assay: as above; conditions: P. falciparum in erythrocytes, SYBR Green DNA, 72 h; series mostly up to 12.8 µM
Outline: as §1

CC1=CC(=O)CC(C)(C)C1(O)/C=C/C(C)=C\C(=O)O (configuration not stated)
inactive: outcome [1] | activation [2] -1.58%

CN1CCCC[C@@H]1CCN1c2ccccc2Sc2ccc(S(C)=O)cc21 (some centres not stated)
inactive: Potency [3]

CN1[C@@H]2CC[C@H]1CC(OC(=O)[C@@H](O)c1ccccc1)C2 (some centres not stated)
inactive: Potency [4] | Potency [5] | outcome [6] | outcome [7] | outcome [8] | outcome [9] | Potency [10] | Potency [11] | Potency [12]
